Hits are enriched below; roughly 13% of the tested compounds scored in any of these assays.
HCV inh = blocks hepatitis C virus | Huh7.5.1 HCVcc-Cre infection, luciferase reporter, 44 h | Potency, µM (doses to about 41.8 µM), actives largely listed as inhibitors | 340,000 compounds, 3.4% hits | AID 651820; active = well fitted inhibition curve with a large enough effect; inconclusive = small, poorly fitted or top-dose-only effect, or another doubt; inactive = no such curve, though single readings can be large or run the other way
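Reporter virus HCVcc-Cre (~0.5 moi) infects cells exposed to compound; seeding density 1,000 cells/well with 4 h settling beforehand. Luminescence, 15 sec read, taken 44 h post-infection following a 15 min RT substrate incubation.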
MARV entry inh = inhibitors of Marburg virus binding or cell entry; 300,000 compounds, 1.8% hits; Marburg virus pseudotyped entry inhibition, cell reporter; Potency, µM (top dose mostly 37.8 µM), hits mostly inhibitors; calls by dose curve; tested in HEK293 cells
Lassa entry inh = inhibitors of Lassa virus binding or cell entry | 300,000 compounds, 1.2% hits | Lassa virus pseudotype entry inhibition, cell reporter | Potency, µM (highest dose often 37.9 µM), most hits filed as inhibitors | AID 540256; calls by dose curve; tested in HEK293 cells; also: nearly all actives have a fitted effect of over 50% in size
CHX counter = counter-screen hit for Shiga toxin inhibitors, cycloheximide. cell reporter, cycloheximide protein synthesis inhibition counterscreen. max response, %. 300,000 compounds, 12% hits; in the data active = max response mostly above about 13%, no sharp cut-off; inactive = mostly below about 14%; also: read at 38.3 µM for the half of the compounds with a filed dose
Shiga inhibitor = Shiga toxin inhibition; Vero cells, Shiga toxin protein synthesis inhibition reporter; inhibition, % at 38.7 µM; 290,000 compounds, 9.2% hits; in the data active = inhibition mostly above about 28%, no sharp cut-off; inactive = mostly below about 43%
FMDV inh = blocks foot and mouth disease virus | FMDV antiviral cell-based qHTS | Potency, µM (highest dose often 57.9 µM), actives largely listed as inhibitors | 410,000 compounds, 1.2% hits | AID 1159524; calls by dose curve; tested in HEK293T cells; also: read-out not given here; nearly all actives have a fitted effect of over 45% in size
Numbers stand for hits; . = inactive; ? = inconclusive; / = no result shown; ! = not active in a repeat; [ ] = another dose, or the depositor's remark.

SMILES	HCV inh	MARV entry inh	Lassa entry inh	CHX counter	Shiga inhibitor	FMDV inh
N[C@@H](Cc1cc(I)c(O)c(I)c1)C(=O)O	.[8.37 µM]	.	.	.	.	.
N=c1c2c(n(Cc3ccc(Cl)cc3Cl)c3c1CCC3)CCCC2	10µM	?	3.98µM	.	.	.
COCCNC(=O)Cc1c(C)c2c(cc(C)c3c(C)coc32)oc1=O	.	/	/	.	.	.
CC(C)(C)c1ccccc1NC(=O)Cn1c(=O)cnc2ccccc21	.	.	.	.	.	.
COCC(=O)/C=C1\Sc2ccccc2N1C	.	.	.	.	.	/
Brc1ccc(CN2C3=NCCCN3c3ccccc32)cc1	?	10.3µM	?	.	.	?
CCC[N+](CC#Cc1ccccc1)(CCC)CC(=O)OCC	.	.	.	.	.	.
Cc1cc(Br)c(NC(=O)CN(C)CCOc2ccccc2)c(Br)c1	?	/	/	11	.	.
COc1ccc(CC(=O)NCc2ccc3c(c2)CCN3C(=O)c2ccc(Cl)cc2)cc1OC	/	/	11µM	/	/	?
c1ccc2c(N3CCNCC3)nsc2c1	?	?	?	15.7	.	.
O=C(CCS(=O)(=O)Cc1ccccc1)N1CCN(Cc2ccccc2)CC1	.	.	.	.	.	/
O=C(Cn1cnc2ccccc2c1=O)N1CCc2ccccc2C1	.	.	.	16.7	.	.
COc1ccc(-n2nnnc2C2CCN(S(=O)(=O)c3cccc(C(F)(F)F)c3)CC2)cc1	/	.	.	/	/	.
COc1ccc(-c2ccc(SCC(=O)NC3CCCC3)nn2)cc1OC	.	.	?	27	52	.
Cc1ccc(Nc2c(-c3ccccn3)nc3cccc(C)n23)cc1	6.3µM	/	/	.	.	?
COc1ccc(Cl)cc1NC(=O)CN(C)C(=O)c1sc2ccccc2c1Cl	13µM	/	/	/	/	.
CC(C)Sc1cc(N2CCCC2)nc(-c2ccccc2Cl)n1	?	?	.	.	.	.
COc1ccc(CC(=O)C2C(=O)N(C)c3ccccc32)cc1OC (stereo not drawn)	.	.	.	/	/	.
Cc1ccc(C)c2[nH]c(=O)c(CN(CCCN(C)C)C(=O)NCc3ccccc3)cc12	.	?	.	.	.	.
Cc1csc(NC(=O)CSc2nnnn2C)n1	.	?	.	25.4	52.7	.
COc1cc(/C=N/NC(=O)c2csc3c2CCCC3)cc(OC)c1O	.	?	.	.	17	.
Cc1cccc(N2CCN(C(=O)c3ccc(Cl)c(S(=O)(=O)NCc4ccco4)c3)CC2)c1C	10µM	?	.	.	.	?
CC(=O)c1ccc(OCCCC(=O)Nc2cc(S(=O)(=O)N(C)C)ccc2C)cc1	.	.	.	.	.	.
COc1ccc(OC)c(NC(=O)c2ccc(-c3nc(COc4ccccc4)c(C)o3)cc2)c1	/	/	.	/	/	?
COc1cccc(O)c1CN1CCC(Oc2ccc(C(=O)NCc3ccccn3)cc2)CC1	.	/	/	.	.	.
SMILES	HCV inh	MARV entry inh	Lassa entry inh	CHX counter	Shiga inhibitor	FMDV inh
CCCCc1c(C)c(C#N)c2[nH]c3ccccc3n2c1=O	.	?	?	.	.	22µM
COc1ccc(C(=O)Nc2ccnn2C2CCN(CCC(C)c3ccc(C)o3)CC2)cc1 (stereo not drawn)	?	?	.	.	.	.
CCOC(=O)C1CCN(Cc2nnnn2CCc2ccccc2)CC1	.	.	.	41	.	.
CC(=O)c1c(C)[nH]c(C(=O)CSc2nnc(C)s2)c1C	.	.	.	44	92	.
c1ccc(N2OCC3Cn4c(nc5ccccc54)C32)cc1 (stereo not drawn)	.	/	/	26.5	42.0	.
CCOc1ccc(N/C(SCc2cccc([N+](=O)[O-])c2)=C(/C#N)C(N)=O)cc1	.	.	.	.	.	?
CC(=O)OCCn1c(Br)nc2c1c(=O)[nH]c(=O)n2C	.	.	.	.	.	.
COc1ccc(CCNC(=O)C2CCN(S(=O)(=O)N3CCC(C)CC3)CC2)cc1OC	.	/	/	.	.	.
Cc1ccc(C(=O)O/N=C(\N)Cc2ccc([N+](=O)[O-])cc2)c(Cl)c1	?	/	/	9.8	.	?
CC(C)C(=O)N1CCN(c2ccc(NC(=O)c3ccc(Br)o3)cc2)CC1	.	.	.	.	.	.
O=C(Nc1ccccc1)C1C2CCCCC21 (stereo not drawn)	.	.	.	22	65	.
CCn1c(/C=C/c2ccccc2F)nc2ccccc2c1=O	?	.	?	18	.	.
CCOc1ccc(/C(O)=C2/C(=O)C(=O)N(CCN(CC)CC)C2c2cccs2)cc1 (stereo not drawn)	.	/	/	43	51	.
Cc1c(CCC(=O)N2CCC[C@H]2C(=O)O)c(=O)oc2c(C)c3oc4c(c3cc12)CCCC4	.	/	/	8.5	.	.
O=C(Nc1cccc(-n2cnnn2)c1)c1cc(Cl)nc(Cl)c1	?	/	/	.	.	.
COc1ccc(-c2noc(CCC(=O)NCCCN3CCC(Cc4ccccc4)CC3)n2)cc1	2.5µM	?	.	.	.	?
COCCSc1nc2c(c(=O)[nH]c(=O)n2C)n1CCCc1ccccc1	?	/	/	.	.	?
O=C(Nc1cccc([N+](=O)[O-])c1)Nc1ccc2c(c1)OCCO2	.	.	.	33.3	.	.
C=C(C)C(=O)Nc1ccc2c(c1)OCCOCCOCCO2	.	11.2µM	.	.	.	.
[O-]/[N+](=N\Nc1ccc(Cl)cc1)c1ccccc1	?	?	.	/	/	.
Cc1ccc2c(COC(=O)C3CC(=O)N(c4ccc5c(c4)OCCO5)C3)cc(=O)oc2c1 (stereo not drawn)	.	.	?	/	/	.
Cn1c2ccccc2c2n[nH]c(=S)nc21	.	.	.	.	/	.
COc1ccc(CNc2ncnc3c2cnn3-c2ccc(Cl)cc2)cc1	/	/	.	/	/	.
Cc1ccc(NC(=O)C2CCCCC2)c(O)c1	/	/	/	21	.	/
Cc1ccc(S(=O)(=O)N2CCCCC2)cc1NC(=O)c1ccc2c(c1)OCO2	.	.	.	.	.	.
SMILES	HCV inh	MARV entry inh	Lassa entry inh	CHX counter	Shiga inhibitor	FMDV inh
CCC(=O)c1c[nH]c(C(=O)NCCc2ccccn2)c1	.	.	.	26	.	.
O=C1CC(c2ccc3c(c2)OCCO3)Oc2ccc([N+](=O)[O-])cc21 (stereo not drawn)	.	/	/	46	88	?
O=C(Nc1nc2c(Cl)ccc(Cl)c2s1)c1ccco1	.	/	/	.	.	.
COc1ccc(-c2nc3ccccc3s2)cc1NC(=O)COc1cccc(C)c1	/	.	.	54.0	71.2	.
CC(=O)Cc1nsc(Nc2ccc3c(c2)OCCO3)n1	.	?	.	82	96	.
Cc1ccc(NC(=O)c2cc(N3C(=O)C=CC3=O)ccc2N2CCOCC2)cc1	10µM	.	/	.	.	?
O=C(Nc1nc2ccccc2[nH]1)c1cccs1	.	.	.	37	75	.
CCCCCCn1c(N(CC)CC)nc2c1c(=O)[nH]c(=O)n2C	.	.	.	.	.	.
O=C(CSC(=S)N1CCCCC1)N1N=CCC1c1ccccc1 (stereo not drawn)	.	.	.	70.9	163.0	.

Compound activity deposited in PubChem by National Center for Advancing Translational Sciences (NCATS).
